Source: PubChem BioAssay (National Center for Advancing Translational Sciences (NCATS))
This is a sample that favours compounds with a hit; in the whole collection about 21% have one here.
CHX counter = counter-screen for Shiga toxin inhibitors: cycloheximide protein synthesis inhibition; cell reporter, cycloheximide protein synthesis inhibition counterscreen; max response, %; 12% of 300,000 active; AID 2314; in the data active = max response mostly above about 13%, no sharp cut-off; inactive = mostly below about 14%; also: read at 38.3 µM for the half of the compounds with a filed dose; 0% is about no effect
NS1 function inh = inhibitors of influenza NS1 protein function. Potency, µM (series often up to 46.1 µM), for the others: top-dose activity, positive = more growth. AID 2326. 0.4% of 270,000 active; calls by dose curve; also: potency is read from the fitted curve at half-maximal effect; actives are rising curves; nearly all actives have a fitted effect of over 50% in size
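Recovery from NS1-induced slow growth read by OD600 in budding yeast switched to galactose assay medium (pH 6.0, -URA) at 1:100 dilution. Compound 23 nl per well; the matching strain lacking NS1 serves as control.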
Pf growth 96h = P. falciparum growth inhibition at 96 hours | Potency, µM (highest dose often 28.7 µM), inactives show at the highest dose activity change, negative = inhibition, usual class: inhibitors | AID 504834 | P. falciparum luciferase reporter growth, 96 h | 6.9% of 320,000 active; also: potency is read from the fitted curve at half-maximal effect; % is scaled to controls: 0 for no effect and ±100 for the full control effect
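Parasite growth measured via integrated firefly luciferase reporter in P. falciparum. Infected erythrocytes at 2% hematocrit, 0.05% parasitemia final were treated 96 hours at 37 C under 5% CO2, and luminescence was read.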
Sm TGR inh = inhibitors of Schistosoma mansoni thioredoxin glutathione reductase; Q962Y6; purified TGR, DTNB reduction, TNB absorbance 405 nm; Potency, µM (titrated, usually from 114 µM), for the others: top-dose activity change, negative = inhibition, actives largely listed as inhibitors; 3% of 360,000 active; AID 485364; also: potency is read from the fitted curve at half-maximal effect; % is scaled to controls: 0 for no effect and ±100 for the full control effect; nearly all actives have a fitted effect of over 60% in size
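First, TGR (20 nM dispensed) and NADPH were mixed with compound. Second, a 15 min room-temperature incubation followed. Third, further NADPH and then DTNB were added to start the reaction. Finally, TNB absorbance was monitored kinetically.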
Shiga inhibitor = inhibitors of Shiga toxin in Vero cells; inhibition, % at 38.7 µM; Vero cells, Shiga toxin protein synthesis inhibition reporter; 9.2% of 290,000 active; in the data active = inhibition mostly above about 28%, no sharp cut-off; inactive = mostly below about 43%; also: 0% is about no effect
Pf growth 48h = inhibits P. falciparum growth in the first generation, 48 h; Potency, µM (titrated, usually from 28.7 µM), inactives show top-dose activity change, negative = inhibition, actives largely listed as inhibitors; P. falciparum luciferase growth in erythrocytes, 48 h; 5.9% of 310,000 active; AID 504832; also: potency is read from the fitted curve at half-maximal effect; % is scaled to controls: 0 for no effect and ±100 for the full control effect
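Erythrocytes infected with P. falciparum carrying an integrated firefly luciferase reporter (2% hematocrit, 0.1% parasitemia final) were exposed to compounds in RPMI 1640 with 0.5% Albumax at 37 C, 5% CO2. Growth inhibition was scored as reduced luminescence.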
Active calls of the source: *; ? = inconclusive; nt = no result shown; [ ] = another dose, or the depositor's remark. Unless noted, calls follow the shape of the dose curve; as a rule, active = well fitted curve in the direction sought with a large enough effect; inconclusive = small, poorly fitted or top-dose-only effect, or another doubt; inactive = no such curve, though single readings can be large; an effect the other way counts as inactive or inconclusive.

SMILES	CHX counter	NS1 function inh	Pf growth 96h	Sm TGR inh	Shiga inhibitor	Pf growth 48h
Cc1nnc(NC(=O)CSc2nnc(-c3ccco3)o2)s1	7	nt	-12%	7%	2	13%
COc1cc2c(cc1OC)CN(C(=O)CC1CC3CCC1C3)CC2 (centres undefined)	5	-6%	2.6µM*	6%	13	?
Cc1ccc(-c2cc(C(=O)OCC(=O)N(C)C3CCS(=O)(=O)C3)c3ccccc3n2)o1 (centres undefined)	3	15%	68%	14µM*	23	51%
CC1CCCCN1Cc1c(O)ccc2c(=O)c(-c3ccccc3Cl)c(C(F)(F)F)oc12 (centres undefined)	nt	nt	nt	-16%	nt	nt
CC(=O)c1ccc(NC(=O)c2sc3nc(N4CCOCC4)c4c(c3c2N)CCCC4)cc1	21*	?	-16%	-3%	65*	11%
CC(C)(C)c1cc(Br)c(O)c(CN(Cc2cc(C(C)(C)C)cc(Br)c2O)C2CCCCC2)c1	nt	-13%	nt	nt	nt	nt
Cc1cc2oc(=O)cc(CN(C)Cc3ccccc3)c2cc1C(C)C	-1	-11%	?	2%	-7	13µM*
Cc1ccc2nc(COc3cccc(NC(=O)COc4ccccc4F)c3)cc(=O)n2c1	nt	nt	nt	-1%	nt	nt
C/C(CC(=O)Nc1ccc(N(C)C)cc1)=N\NC(=O)c1ccccn1	33*	2%	235%	?	98*	72%
Cn1cnnc1SCC(=O)Nc1ccc2ccccc2c1	nt	nt	156%	-17%	nt	52%
Cn1c2cc(C(=O)O)sc2c2cnn(Cc3ccccc3F)c(=O)c21	0	nt	nt	nt	-1	nt
Cc1ccc(NC(=S)N/N=C2/CCCCc3ccccc32)cc1	17*	-52%	12µM*	1%	23	?
CC(C)Cn1nc(NS(=O)(=O)c2ccccc2)c2cc3ccccc3nc21	-1	-2%	?	-3%	70	26%
O=S(=O)(c1cc(O)ccc1O)c1cccc2c(S(=O)(=O)c3cc(O)ccc3O)cccc12	nt	nt	13µM*	11µM*	nt	10µM*
Cc1ccc(-n2cc(CNCCc3ncc(C)[nH]3)c(-c3ccc(F)cc3)n2)cc1	14*	1%	20%	0%[57.1 µM]	7	1.7µM*
COc1ccc(CCN(C)C(=O)c2cc(-c3ccccc3)nc3ccccc23)cc1OC	-3	-45%	7.4µM*	?	-12	13µM*
CCOC(=O)c1c(C)[nH]c(CCC(=O)NCCCN2CCN(c3ccccc3F)CC2)c1C	nt	nt	nt	-9%	nt	nt
O=C(NNC(=O)c1ccc(Cn2cccn2)o1)NC12CC3CC(CC(C3)C1)C2	-2	-9%	-24%	-10%	-5	2%
Cc1cc(/C=C2\C(=O)NN(c3ccccc3)C2=O)c(C)n1-c1ccccc1O	34*	-3%	-13%	2%	46*	12%
Cc1ccc(CCNC(=O)c2cccc(Nc3nc4ccccc4nc3-n3nc(C)cc3C)c2)cc1	nt	nt	nt	2%	nt	nt
CCOC(=O)c1cnn(-c2c(Cc3ccccc3)c(C)nc3c(-c4ccccc4)c(C)nn23)c1N	0	1%	nt	0%	17	12µM*
CCOC(=O)CNC(=O)N1CCCC(CNS(=O)(=O)c2cccs2)C1 (centres undefined)	2	5%	10µM*	3%	10	9%
O=C(N/N=C1/CCS(=O)(=O)c2ccc(F)cc21)c1ccccn1	15	nt	56%	-1%	54	79%
Cc1c(Br)c(C(F)(F)F)nn1CC(=O)NCCCn1ccnc1	-2	1%	8%	nt	-13	-2%
CCCn1ncc(CN2CCC(C(=O)Nc3cccc(-c4cccc(F)c4)c3)CC2)c1C	-5	5%	?	0%	-10	7.4µM*
SMILES	CHX counter	NS1 function inh	Pf growth 96h	Sm TGR inh	Shiga inhibitor	Pf growth 48h
Cc1ccc(O)c(NC(=O)c2ccc3c(c2)C(=O)N(Cc2ccco2)C3=O)c1	15	-35%	16%	0%	-12	1%
COC(C/C=C/C(=O)COCc1ccccc1)OC	18*	-61%	33%	16µM*	42*	47%
CSc1nc2ccc(NC(=O)NC(=O)c3c(F)cccc3F)cc2s1	17*	1%	118%	-1%	20	88%
CCOc1ccc(C(=O)NC(=S)N(Cc2ccccc2)Cc2ccccc2)cc1	10	0%	2.6µM*	8%	-12	?
CN1CCN(c2nc3c(S(=O)(=O)c4ccc(Br)cc4)nnn3c3ccsc23)CC1	nt	nt	nt	1%	nt	nt
CCOc1ccc(N(CC(=O)Nc2ccc(C)cc2)S(C)(=O)=O)cc1	37*	22%	?	-13%	66*	92%
COc1cc(C(=O)N2CCC(c3nc4ccccc4o3)CC2)cc(OC)c1OC	nt	nt	nt	4%	nt	nt
Cc1ccccc1Cc1c(C)nc2c(C(=O)N3CCN(Cc4ccc5c(c4)OCO5)CC3)cnn2c1C	nt	-19%	nt	nt	nt	nt
CC(=O)N[C@@H](CC(C)C)C(=O)N[C@@H](CCCNC(=N)N)C(=O)N[C@@H](Cc1cnc[nH]1)C(=O)N[C@@H](Cc1ccc(O)cc1)C(=O)N[C@@H](CC(C)C)C(=O)N[C@@H](CC(N)=O)C(=O)N[C@@H](CC(C)C)C(=O)N[C@@H](CC(C)C)C(=O)N[C@H](C(=O)N[C@@H](CCCNC(=N)N)C(=O)N[C@@H](CCC(N)=O)C(=O)N[C@@H](CCCNC(=N)N)C(=O)N[C@@H](Cc1ccc(O)cc1)C(N)=O)[C@@H](C)O	-3	nt	nt	nt	10	nt
O=C(NNC(=O)c1ccccc1F)c1cccc(Cl)c1	22*	-14%	104%	31%	80*	91%
Cc1cc(Cl)c2oc(C(=O)N3CCN(C4CCS(=O)(=O)C4)CC3)c(C)c2c1 (centres undefined)	-1	-6%	66%	-4%	-10	13%
CC(CCc1ccc(O)cc1)N1CCC(Oc2ccc(C(=O)N3CCCC3)cc2)CC1 (centres undefined)	-2	-14%	-15%	-4%	-3	-17%
O=C(NCCc1ccc(F)cc1)c1ccc([N+](=O)[O-])cc1	34*	-3%	14%	nt	67*	61%
Oc1cc(NCc2cccnc2)ccc1-c1nc2ccccc2o1	53*	-51%	nt	-14%	84*	-32%
Cc1ccc(/C([O-])=C(/C(=S)NCc2ccccc2)[n+]2ccccc2)cc1[N+](=O)[O-]	-3	nt	-22%	36%	-5	9%
CCOC(=O)C1=C(O)/C(=C/c2cccc(OC)c2O)N=C1C	6	4%	27%	nt	14	15%
CS(=O)(=O)c1ccccc1-c1csc(N2CCC(C(N)=O)CC2)n1	nt	nt	18%	-11%	nt	-3%
CCc1c(C)sc2c1CCN(C(=O)Nc1cc(C)ccc1C)C2c1ccc(OC)cc1 (centres undefined)	nt	nt	nt	7%	nt	nt
Cc1c([C@@H]2C[C@H]3CN(Cc4cccc(Cl)c4)C(=O)[C@]34CCCN24)cnn1C	-2	-1%	?	-4%	-5	?
Clc1ccc(CSCc2ccc(Cl)cc2Cl)c(Cl)c1	nt	-7%	nt	nt	nt	nt
Oc1ccc(OCc2ccccc2)cc1	nt	nt	?	nt	nt	-27%[12.8 µM]
C=CCn1c(SCc2csc(C)n2)nc2sc3c(c2c1=O)CCC(C)C3 (centres undefined)	-2	16%	?	0%	17	12µM*
Cc1cc(N/N=C/c2ccncc2)nc2ccccc12	14	0%	?	-1%	49*	?
Cc1ccc(-c2csc3ncnc(Cl)c23)cc1	-3	-19%	2.6µM*	1%	17	1.5µM*
O=C(Nc1cn(-c2ccccc2)nc1-c1ccc(Cl)cc1)c1ccccc1	-2	-14%	?	11%	-5	-19%
CCOC(=O)c1cc(C(=O)Nc2ccccc2F)nn1C	37*	-8%	334%	-31%	72*	nt
